# From PubChem BioAssay
# This is a sample that favours compounds with a hit; in the whole collection about 1.8% have one here.
# LGR2 antag – blocks bursicon-induced cAMP signaling via Drosophila LGR2 | HEK293 LGR2, CRE-luciferase, bursicon-stimulated, 4 h | AID 720647 | 0.35% of 380,000 active | inhibition, % at 9.99 µM;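 active = drop in luminescence signal, shown as inhibition above about 50% in the replicate tests, limit read from the data, passing the limit was not always enough; inconclusive = probably only some replicates passing the limit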;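 note: agonist challenge used bursicon conditioned medium at about half maximal strength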
# GSIS activator – primary screen for activators of insulin secretion dependent on glucose, INS-1E cells, GLuc reporter luminescence. 0.61% of 370,000 active. AID 743287. activation, % at 16.6 µM. INS-1E GLuc reporter insulin secretion, 2-3 h;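 active = lowest replicate activation of at least 40%, so every replicate reaches that level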;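 note: 0% = median of neutral control wells and 100% = median of IBMX positive control wells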
# RAD52 inh – RAD52 (human) annealing inhibition | P43351 | recombinant RAD52 DNA annealing, FRET fluorescence | inhibition, % at 18.7 µM | 0.46% of 360,000 active;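 active = every replicate showing at least 50% inhibition; inconclusive = mean inhibition at least 50% but not in every replicate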
# Target sequence (P43351 whole entry, looked up): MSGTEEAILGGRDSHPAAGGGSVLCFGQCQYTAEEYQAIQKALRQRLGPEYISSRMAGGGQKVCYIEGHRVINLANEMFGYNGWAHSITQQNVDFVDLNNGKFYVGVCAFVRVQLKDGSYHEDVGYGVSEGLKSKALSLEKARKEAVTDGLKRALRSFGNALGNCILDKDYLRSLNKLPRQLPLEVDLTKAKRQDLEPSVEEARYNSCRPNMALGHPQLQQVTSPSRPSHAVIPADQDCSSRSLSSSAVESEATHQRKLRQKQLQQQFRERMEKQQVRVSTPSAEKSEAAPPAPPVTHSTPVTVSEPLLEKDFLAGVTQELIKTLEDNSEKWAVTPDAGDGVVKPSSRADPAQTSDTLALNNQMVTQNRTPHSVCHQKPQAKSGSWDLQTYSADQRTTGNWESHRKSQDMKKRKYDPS
# EWS-Fli inh – EWS/Fli transcriptional activity inhibition. 0.67% of 350,000 active. inhibition, % at 12.6 µM. A673 NR0B1-luciferase reporter, viability-normalised. AID 651661;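 active = mean inhibition of at least 50% after viability correction, with every replicate also passing that limit; inconclusive = mean reaches 50% but only one of two replicates passes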;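 note: firefly luciferase signal divided by Alamar Blue viability fluorescence both relative to DMSO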
# F508del corr – correctors of CFTR F508del function in bronchial epithelial cells | CFBE cells, YFP halide quenching; stimulated with forskolin plus potentiator P3; % fluorescence drop versus neutral controls | activity (quench increase), % at 7.58 µM | 0.36% of 350,000 active | AID 720511;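 active = mean added fluorescence quench of at least 8% versus neutral control, with both replicates also reaching 8%; inconclusive = only one of the mean or replicate conditions met; inactive = mean below 8% and not both replicates reaching 8%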;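 note: cells transiently co-express mutant CFTR-F508del with the halide-sensitive YFP; corrector assay measuring rescue of mutant channel to the surface after 24 h compound exposure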
# RAD54 branch – inhibitors of human RAD54 branch migration. Q92698. RAD54 Holliday junction branch migration, FAM/BHQ fluorescence. inhibition, % at 10.4 µM. 0.14% of 360,000 active. AID 602329;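 active = mean normalized replicate activity at least 40 and at least half of replicates scoring 40 or more; inconclusive = only one of the two criteria met; inactive = mean below 40 and under half of replicates reaching 40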;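 note: 0% = median of neutral control wells and 100% = median of positive control wells; inhibitors cause a drop in the FAM fluorescence signal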
# DNA binding – DNA binding artifact in Rad54 counter-screen | AID 651673 | shares compounds with RAD54 branch | AC50, µM (highest dose often 35 µM), inactives show top-dose activity change, negative = DNA binding | Acridine orange-DNA displacement, fluorescence polarization, 20 min | 8% of 460 active;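 active = signal drop giving an AC50 within twice the top valid tested concentration of each sample, actives reach about 35 µM in these data; inactive = activity opposite to expected, plus the rest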;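 note: polarization loss reports compound binding to salmon sperm DNA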
# The depositor's hits bear a star; i = inactive; ? = inconclusive; . = not tested or not shown.
SMILES,LGR2 antag,GSIS activator,RAD52 inh,EWS-Fli inh,F508del corr,RAD54 branch,DNA binding
N#C[C@@H]1[C@H](c2ccc(C#Cc3ccccc3F)cc2)[C@@H](CO)N1C(=O)C1CCC1,?,-3.6,12.1,37.7,4.3,-13.3,.
CCOC(=O)c1c(NC(=O)c2ccc(S(=O)(=O)N3CCOCC3)cc2)sc2c1CCN(C(C)C)C2,-6.4,-5.2,-241.5,.,0.0,79.1*,-10.5%
CCN(CC)CCNC(=O)c1cc2c(-c3ccc(Cl)cc3)nn(C)c2s1,-0.5,14.6,60.6*,32.6,0.4,112.7*,i
Cc1cccc2c1-c1sc(C(=O)NCCCN3CCCC(C)C3)cc1CO2 (stereo not drawn),-11.0,20.5,42.9,.,0.8,53.6*,2.1%
COc1cc(NCCCNC(C)C)c2nccc(C)c2c1,-5.2,8.8,60.5*,-33.6,-4.3,83.5*,-5.4%
O=C(C[C@H]1CC[C@@H]2[C@H](COC[C@H](O)CN2S(=O)(=O)c2ccc(Oc3ccccc3)cc2)O1)Nc1ccccc1,3.3,-9.1,6.7,.,0.1,-1.0,.
CN1CCCC1CCNc1ccc2sc3ccccc3c(=O)c2c1 (stereo not drawn),-44.9,11.7,-1.6,-39.4,-0.6,56.3*,-16.1%
CC(C)CN(C(=O)c1cccs1)C1CCS(=O)(=O)C1 (stereo not drawn),0.8,14.9,-9.2,0.4,1.5,.,.
COc1ccc(C2=NN(C(=O)c3cccs3)C(c3ccccc3OC)C2)cc1OC (stereo not drawn),-1.5,17.7,-1.9,13.1,-0.9,-3.3,.
CCN1CCc2c(sc(NC(=O)c3ccc(S(=O)(=O)N4CCOCC4)cc3)c2C(=O)OC)C1,-15.3,-1.9,.,.,.,80.3*,-1.0%
CCn1c(=N)c(C(=O)NC)cc2c(=O)n3cccc(C)c3nc21,.,.,.,.,.,?,0.0%
CCNC1CCC(Nc2ccnc3cc(Cl)ccc23)CC1 (stereo not drawn),.,.,12.8,4.1,1.4,54.7*,-2.2%
Cc1cc2oc3cc(NCCC4CCCN4C)ccc3c(=O)c2cc1C (stereo not drawn),.,.,-261.0,17.3,6.4,69.4*,-14.7%
CCN1CCc2c(sc(NC(=O)c3ccc(C(=O)c4ccccc4)cc3)c2C(N)=O)C1,12.7,-11.2,-41.0,5.8,0.9,?,9.2%
O=Cc1ccc(-c2ccc(F)cc2)o1,39.0,-4.8,-0.2,-2.5,-0.9,-12.1,.
Cc1ccc2[nH]c(=O)c(C3C(C#N)=C(N)Oc4c3ccc3cccnc43)cc2c1 (stereo not drawn),.,.,.,.,.,7.9,.
O=C(N/N=C/c1c(Cl)cccc1Cl)c1ccc(F)cc1,-7.8,11.7,6.1,-12.2,-1.2,-9.4,.
CN(Cc1ccccc1)C(=O)CSc1nc2ccccc2c(=O)n1Cc1ccco1,.,.,.,.,.,-14.3,.
O=c1oc2ccccc2c(Nc2ccccc2O)c1[N+](=O)[O-],2.0,0.7,-6.5,1.7,-3.9,.,.
COc1cc(/C=C/C(=O)O)ccc1O,.,.,-2.6,-5.8,-3.1,-10.3,.
O=C(/C=C/c1ccc2c(c1)OCO2)Nc1c(C(=O)O)[nH]c2ccccc12,2.4,-13.6,-13.9,13.7,1.1,-4.6,.
CCCN1CCN(CCCNC(=O)c2cc3c(=O)n(C)c4ccccc4c3n2C)CC1,20.6,2.5,26.4,7.4,-3.9,?,-3.4%
COc1cc([N+](=O)[O-])c(N2CCOCC2)c([N+](=O)[O-])c1OC,6.1,3.5,-6.9,15.6,0.7,.,.
Cc1noc(C)c1NC(=O)Nc1ccc2c(c1)CC(=O)N([C@H](C)CO)C[C@@H](C)[C@@H](CN(C)Cc1ccccc1)O2,2.8,28.7,11.8,-3.1,2.6,-6.1,.
COc1cc2nc(N3CCNCC3)nc(N)c2cc1OC,.,.,.,.,.,64.2*,-9.3%
SMILES,LGR2 antag,GSIS activator,RAD52 inh,EWS-Fli inh,F508del corr,RAD54 branch,DNA binding
CC(C)CN1CCC(Oc2cccc(C(=O)NCCc3ccccc3)c2)CC1,-8.4,14.2,-11.5,-21.9,0.7,7.8,.
C=Cn1cc[n+](CC(=O)c2ccc(OC)cc2)c1,-3.9,4.8,7.1,0.1,-3.2,1.0,.
CCN(CC)CC(=O)Nc1cc(N(C)C)nc2ccccc12,-0.3,-13.1,31.1,3.7,0.8,51.3*,-2.7%
COc1cc2ccccc2cc1C(=O)Nc1sc2c(c1C(N)=O)CCN(C(C)C)C2,12.8,.,-16.0,17.3,-1.9,81.4*,-22.8%
C=CCn1c(C)cc(C2=NNC(=Nc3ccc(C)cc3)SC2)c1C,-27.0,5.2,-5.6,-5.3,.,.,.
CCOC(=O)CC1C(=O)NCCN1C(=O)c1ccc(Cl)c(Cl)c1 (stereo not drawn),-0.6,8.5,-8.4,-8.5,-0.7,-0.2,.
c1cc2c3c(cccc3c1)C(N1CCCCC1)=N2,.,.,.,.,.,65.0*,-19.5%
CN1CCN(c2nc(-c3ccc(Cl)c(Cl)c3)nc3ccccc23)CC1,-18.0,40.5,5.2,.,.,-2.5,.
COc1ccc(CN2C[C@H](COCc3ccccc3)Oc3cccc(F)c3S2(=O)=O)cc1,-1.2,18.3,-1.9,15.4,-0.5,.,.
CCCCN(CC)CCNC(=O)c1cc2c(=O)n(C)c3ccccc3c2n1C,-2.8,0.0,7.8,-5.4,-0.4,56.2*,-15.9%
CN(C)CCCNc1nc2cc(-c3cncnc3)sc2c(=O)n1C,-2.4,-2.5,6.9,5.2,-1.9,29.0,.
COc1ccc(N/C(N)=N/c2nc(CSc3nnc(C)s3)cc(=O)[nH]2)cc1,23.8,-1.3,-6.2,37.1,2.6,2.8,.
NC(=O)C1CCN(c2nc(-c3cccnc3)cs2)CC1,1.9,3.2,10.9,2.8,-3.3,59.7*,13.6%
Nc1[nH]c(C(=O)c2ccccc2)c(-c2cccc3ccccc23)c1C(=O)c1cccs1,-4.6,17.8,-15.3,0.6,-1.4,.,.
CCOC(=O)c1[nH]c2cc3c(cc2c1CCCN1C(=O)c2ccccc2C1=O)OCCO3,.,.,.,.,.,?,5.5%
COCCCNCCC(CCC(C)C)c1ccc2c(c1)OCO2 (stereo not drawn),-10.0,.,-9.4,7.1,2.0,?,13.3%
CC(C)c1ccc(NC(=O)Cn2nnc(C(=O)NCc3ccco3)c2N)cc1,-5.4,-14.9,-15.4,.,0.9,-6.2,.
COc1cccc(-c2nc(NC(C)(C)C)c3ccccc3n2)c1O,.,.,.,.,.,7.5,.
O=C(Cc1n[nH]c(=O)c2ccccc12)OCC(=O)c1ccccc1Cl,5.3,18.6,-12.3,-14.3,-0.7,-2.1,.
CN1CCN(CCNC(=O)c2cc3c(=O)n(C)c4ccccc4c3n2C)CC1,-0.8,-10.6,19.5,-4.1,1.9,63.6*,0.4%
Cc1cc(C)n(-c2nc3ccccc3c(=O)n2OCC(=O)Nc2c(C)cccc2C)n1,-23.1,4.7,.,.,.,2.8,.
COc1cc(C2C3=C(COC3=O)Oc3cc4c(cc32)OCO4)ccc1OC(C)=O (stereo not drawn),-10.4,6.9,-4.0,23.7,3.8,.,.
COc1ccc(CN(C)C[C@H]2OCCCC[C@H](C)Oc3ccc(NS(=O)(=O)c4ccc(Cl)cc4)cc3C(=O)N([C@H](C)CO)C[C@@H]2C)cc1,-0.3,-29.0,49.2,6.4,2.7,5.4,.
